Screen size: about 1,300 compounds; about 150 (12%) were called active. Inconclusive results (about 30%) are left out. Many of the other results were omitted from the sample, so actives are more common in it than they were. Unmarked numbers belong to inactive results. Calls follow the shape of the dose curve; as a rule, active = well fitted cell-killing curve with a large enough effect; inconclusive = small, poorly fitted or top-dose-only effect, or effect the other way; inactive = flat fitted curve, though single readings scatter.
% is scaled to controls: 0 for no effect and ±100 for the full control effect; potency is read from the fitted curve at half-maximal effect.

The nature of this experiment: qHTS of small molecules that selectively kill Giardia lamblia: Hit Validation in HepG2 cytotox.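 Also: compound exposure lasted overnight at 37 deg C; nearly all actives have a fitted effect of over 55% in size.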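 As to activity change, negative = cytotoxicity: viability measured as cellular ATP by ATPLite luminescence.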 To be noted: cell viability; Potency: HepG2 cytotoxicity; series mostly up to 38.3 µM; activity change, negative = cytotoxicity: at the top concentration. From the text:
Giardia lamblia is a human pathogen afflicting impoverished nations, and the most common cause of outbreaks of diarrhea in the United States. Giardia has been classified by the CDC as a category B bioterrorism organism. The favored anti giardiasis drugs in the US are metronidazole or tinidazole, compounds that have undesirable side effects. Moreover, increasing resistance to drug regimes and recurrence are a concern. It is thus clear that alternative drug treatments are needed.
In a collaboration between the University of Maryland, College Park and the NIH Chemical Genomics Center, a bioluminescence Giardia viability assay based on the trophozoites' ATP content was developed. This assay is suitable for high throughput screening, and miniaturized the assay for compound screening in 1536-well plates. The goal of the project is to screen the Molecular Libraries Small Molecule Repository (MLSMR) for compounds that selectively kill Giardia trophozoites. This counterscreen looks at the toxicity of the compounds against the human HepG2 cell line.
NIH Chemical Genomics Center [NCGC]
NIH Molecular Libraries Probe Centers Network [MLPCN]
Assay Submitter (PI): Osnat Herzberg, University of Maryland, College Park, MD.
4 uL of HepG2 cells ae dispensed into white 1536-well plates. They are incubated overnight at 37 deg C and then 23 nL of compounds are transferred to the wells with a pintool. Plates are incubated overnight at 37 deg C. 2 uL of ATPLite is added and the plates are incubated for 15 min at room temperature before they are read on the ViewLux for luminiescence.
Regarding `Cc1ccc(C(=O)Nc2ncc([N+](=O)[O-])s2)cc1`, the Potency was 6.56 µM (active). Take `O=[N+]([O-])c1ccc(-c2nc(C(Cl)Cl)c3ccccc3n2)cc1`: the “activity change, negative = cytotoxicity” value is 16.9%. On the same count and under the same terms, in the case of `O=[N+]([O-])c1cccc(S(=O)(=O)c2ccc(NCCOCCO)c([N+](=O)[O-])c2)c1` it was 22.6%. `Cc1ccc(CN=c2c([N+](=O)[O-])nn(-c3ccc(Cl)cc3)n2O)cc1`: the “activity change, negative = cytotoxicity” value is 3.22%.

`O=C(Nc1ccc(N2CCN(C(=O)c3ccccc3)CC2)cc1)c1ccc([N+](=O)[O-])o1`: the Potency was 4.65 µM (active).

Take `COc1ccc(OC)c(CCNC(=O)CSc2ccsc2[N+](=O)[O-])c1`: the “activity change, negative = cytotoxicity” value was -0.302%. On the same count and under the same terms, the same measure for `COc1ccc(-c2cc(=O)c3ccccc3o2)cc1`: -16%; for `Cc1ncc([N+](=O)[O-])n1CCOC(=O)Nc1ccc([N+](=O)[O-])cc1`: 9.82%. Same read-out and setting: in the case of `CN(C)C(=O)COC(=O)c1cccc(S(=O)(=O)N2CC3(C)CC2CC(C)(C)C3)c1` (centres undefined) it was 6.3%; in that of `CC(OC(=O)c1ccc([N+](=O)[O-])s1)C(=O)NC1CCCCC1C` (centres undefined), -1.99%. As to `COc1ccc(-c2nc3c(=O)n(C)c(=O)nc-3n(C)n2)cc1`, the Potency was 1.85 µM (active). As to `O=[N+]([O-])c1nn(-c2ccccc2)n(O)c1=NCCc1ccccc1`, the “activity change, negative = cytotoxicity” value was 18.6%. As to `O=C(COc1cccnc1[N+](=O)[O-])Nc1ccc2c(c1)OCO2`, the “activity change, negative = cytotoxicity” value is 2.74%.

As to `CCOC(=O)N/N=C\c1ccc([N+](=O)[O-])o1`, the “activity change, negative = cytotoxicity” value is -4.74%. Same read-out and setting: in the case of `O=c1c2c(-c3ccccc3)csc2ncn1/N=C/c1ccc(O)c([N+](=O)[O-])c1` it was 10.5%; in that of `COC(=O)[C@@]1(Cc2ccc(OC)cc2)[C@H]2c3cc(C(=O)N4CCCC4)n(CCn4cc([N+](=O)[O-])nc4C)c3C[C@H]2CN1C(=O)c1ccccc1`, 3.15%.

Regarding `CS(=O)(=O)N1CCN(c2ccccc2NC(=O)c2ccc([N+](=O)[O-])o2)CC1`, the “activity change, negative = cytotoxicity” value is -6.16%. On to `C/C(=N\NC(=O)COc1ccc(C)cc1Br)c1cc([N+](=O)[O-])cs1`, for which the “activity change, negative = cytotoxicity” value is 1.76%. Regarding `CCn1cc(-c2cc(C(=O)O)c3ccccc3n2)cn1`, the Potency is 2.07 µM (active). `NC(=O)C1CCN(c2ncccc2[N+](=O)[O-])CC1`: the “activity change, negative = cytotoxicity” value is 0.515%. The same measure, in the same setting: in the case of `Cc1ccc(CN=c2c([N+](=O)[O-])nn(-c3cccc(C)c3)n2O)cc1` it was 9.21%. On the same count and under the same terms, the same measure for `Nc1nc(F)nc2c1ncn2[C@@H]1O[C@H](CO)[C@@H](O)[C@@H]1O`: 8.69%; for `CCOc1cc([N+](=O)[O-])cc(/C=C2/NC(=O)N(Cc3ccccc3F)C2=O)c1O`: 11.1%; for `CCOC(=O)C1=C(C)NC2=C(C(=O)c3ccccc32)C1c1ccc([N+](=O)[O-])o1` (centres undefined): -1.83%. For the compound `O=[N+]([O-])c1ncc(Br)cc1Nc1ccccc1`, the “activity change, negative = cytotoxicity” value was 14.2%. The same measure, in the same setting: the same measure for `CCOC(=O)C1=C(C)N=c2s/c(=C/c3cccc([N+](=O)[O-])c3O)c(=O)n2C1c1cc(OC)c(OC)c(OC)c1` (centres undefined): 1.65%; for `COc1ccc(CC(NC(C)=O)C(=O)NC2CCN(c3ncccc3[N+](=O)[O-])CC2)cc1` (centres undefined): 2.55%. On to `COc1ccc(C)cc1NC(=O)c1cc(S(=O)(=O)N2CCCC2)cn1C`, for which the “activity change, negative = cytotoxicity” value is 7.45%. Still for that read-out and setting: in the case of `COc1cc(Nc2ccc(C)cc2)c([N+](=O)[O-])nc1[N+](=O)[O-]` it was 14.5%; in that of `O=C(NCC1CCCO1)c1ccc([N+](=O)[O-])o1` (centres undefined), -15.5%. Turning to `CCCC(=O)N1CCN(c2ccc(NC(=O)c3ccc([N+](=O)[O-])o3)cc2)CC1`, the Potency was 3.29 µM (active).

Turning to `Cc1ccc(C2=NCCn3c2c2ccccc2[n+]3[O-])cc1`, the “activity change, negative = cytotoxicity” value was 15.1%. In the case of `CC(C)OC(=O)Nc1ccc2c(c1)N(C(=O)N1CCN(C)CC1)c1ccccc1CC2`, the Potency is 0.521 µM (active). Take `O=C1c2cc(F)ccc2-n2c1nc1ccccc1c2=O`: the Potency was 5.21 µM (active). For `COc1ccc(-n2nc([N+](=O)[O-])c(=NCCCN3CCCC3=O)n2O)cc1`, the “activity change, negative = cytotoxicity” value was 8.35%. The same measure, in the same setting: the same measure for `[O-][n+]1c2ccccc2c2n1CCCN=C2c1ccc(Cl)cc1`: 7.31%. Still for that read-out and setting: in the case of `Cc1ccc(CN=c2c([N+](=O)[O-])nn(-c3cccc(Cl)c3)n2O)cc1` it was 20.9%; in that of `Cc1ccc(NC(=O)COc2cccnc2[N+](=O)[O-])cc1S(=O)(=O)N1CCCCC1`, -2.65%. For the compound `Cc1cc([N+](=O)[O-])nn1Cc1ccc(F)cc1`, the “activity change, negative = cytotoxicity” value is -0.393%.

Take `Cc1cc(C)cc(N=c2c([N+](=O)[O-])nn(-c3ccc4c(c3)OCCO4)n2O)c1`: the “activity change, negative = cytotoxicity” value is -0.929%. On the same count and under the same terms, in the case of `C=CCn1c(C)cc(C(=O)COc2ccc(C)nc2[N+](=O)[O-])c1C` it was -14%. Turning to `Cn1nc(-c2cccnc2)nc2c(=O)n(C)c(=O)nc1-2`, the Potency is 3.69 µM (active). Still for that read-out and setting: in the case of `COc1cccc(CSc2nc3ccncc3[nH]2)c1` it was 4.65 µM (active). Consider `Cc1cnc([N+](=O)[O-])n1CCOC(=O)NC(=O)c1ccc(C(F)(F)F)cc1`, for which the “activity change, negative = cytotoxicity” value was 16.2%. Take `COc1cccc(NC(=O)COc2cccnc2[N+](=O)[O-])c1`: the “activity change, negative = cytotoxicity” value was 5.3%. Turning to `CCC(=O)N1CCN(c2ccc(Cl)cc2NC(=O)c2ccc([N+](=O)[O-])o2)CC1`, the “activity change, negative = cytotoxicity” value was 13%.

Regarding `CN=c1c([N+](=O)[O-])nn(-c2ccc3c(c2)OCCO3)n1O`, the “activity change, negative = cytotoxicity” value is 19.2%. As to `CC(=O)N1CCN(c2ccc(NC(=O)c3ccc([N+](=O)[O-])o3)cc2Cl)CC1`, the Potency was 9.27 µM (active). Consider `O=C(Cc1csc(Nc2nc(=S)[nH]c3ccccc23)n1)NCCCN1CCN(c2ccccc2F)CC1`, for which the Potency was 16.5 µM (active).

(Values after PubChem BioAssay AID588382 (National Center for Advancing Translational Sciences (NCATS), 2011).)
